PubChem BioAssay (EPA / NIEHS)
Records with an inconclusive call do not appear. A structure can be active in one record and inactive in another. Activity calls are given as the source filed them. The calls were made as follows, unless noted: active = hit-call score of the fitted dose curve at least 0.9, where 1 is the maximum; inactive = score below 0.9.

Tests used:
[1] = target: Estrogen-related receptor gamma (Homo sapiens) (UniProt P62508); test: ATG_ERRg_TRANS: Attagene TRANS-FACTORIAL HepG2 Assay for human Estrogen-Related Receptor gamma (ERRg) (AID 2282977; active = hit-call score of the fitted dose curve at least 0.9, where 1 is the maximum;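 also: hits increase reporter signal over DMSO so potencies reflect activators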); settings: HepG2 Attagene TRANS reporter, ERRg transactivation
In short: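 HepG2 cells transiently transfected with multiplexed GAL4-UAS reporter units and chimeric NR-Gal4 constructs were exposed to test chemicals for 24 h. Reporter mRNA was measured by RT-PCR, 6-FAM primer extension, HpaI digestion and capillary electrophoresis; gain-of-signal versus DMSO.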

[2] = target: Glucocorticoid receptor (Homo sapiens) (UniProt P04150); test: ATG_GR_TRANS: Attagene TRANS-FACTORIAL HepG2 Assay for human Glucocorticoid Receptor (GR) (AID 2282978; active = hit-call score of the fitted dose curve at least 0.9, where 1 is the maximum;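 also: activators score as hits since higher reporter transcript over DMSO is fitted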); settings: HepG2 Attagene TRANS GR reporter, mRNA transcription
Chain of Glucocorticoid receptor (Homo sapiens) (P04150 whole entry, looked up, the tested form may be a part): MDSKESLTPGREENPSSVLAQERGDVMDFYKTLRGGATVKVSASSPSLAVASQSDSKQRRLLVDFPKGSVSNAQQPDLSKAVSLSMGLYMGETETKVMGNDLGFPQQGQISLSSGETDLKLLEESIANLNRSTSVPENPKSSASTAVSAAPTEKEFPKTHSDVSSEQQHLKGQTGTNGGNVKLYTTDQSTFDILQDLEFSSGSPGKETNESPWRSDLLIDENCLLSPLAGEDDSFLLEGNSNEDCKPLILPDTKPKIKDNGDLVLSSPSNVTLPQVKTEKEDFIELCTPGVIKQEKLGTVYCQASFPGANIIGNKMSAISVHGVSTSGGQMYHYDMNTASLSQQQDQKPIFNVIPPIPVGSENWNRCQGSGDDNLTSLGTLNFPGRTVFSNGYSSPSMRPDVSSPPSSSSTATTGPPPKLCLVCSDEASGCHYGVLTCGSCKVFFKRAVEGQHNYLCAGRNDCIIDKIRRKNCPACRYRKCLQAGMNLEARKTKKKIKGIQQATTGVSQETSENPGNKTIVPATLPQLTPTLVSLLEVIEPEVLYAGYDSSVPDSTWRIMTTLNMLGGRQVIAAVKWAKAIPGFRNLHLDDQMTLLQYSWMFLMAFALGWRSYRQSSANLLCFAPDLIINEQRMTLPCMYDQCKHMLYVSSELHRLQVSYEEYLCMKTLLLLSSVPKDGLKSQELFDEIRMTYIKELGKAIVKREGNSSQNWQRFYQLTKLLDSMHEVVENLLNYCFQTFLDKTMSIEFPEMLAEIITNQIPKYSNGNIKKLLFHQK
In short: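 Transiently transfected HepG2 cells express chimeric NR-GAL4 proteins acting on GAL4-UAS reporter units. Compounds are applied for 24 h. mRNA induction over DMSO is measured by capillary electrophoresis.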

[3] = target: Oxysterols receptor LXR-alpha (Homo sapiens) (UniProt Q13133); test: ATG_LXRa_TRANS: Attagene TRANS-FACTORIAL HepG2 Assay for human Liver X Receptor alpha (LXRa) (AID 2282980; active = hit-call score of the fitted dose curve at least 0.9, where 1 is the maximum); settings: HepG2 Attagene TRANS reporter, LXRa transactivation
Chain of Oxysterols receptor LXR-alpha (Homo sapiens) (Q13133 whole entry, looked up, the tested form may be a part): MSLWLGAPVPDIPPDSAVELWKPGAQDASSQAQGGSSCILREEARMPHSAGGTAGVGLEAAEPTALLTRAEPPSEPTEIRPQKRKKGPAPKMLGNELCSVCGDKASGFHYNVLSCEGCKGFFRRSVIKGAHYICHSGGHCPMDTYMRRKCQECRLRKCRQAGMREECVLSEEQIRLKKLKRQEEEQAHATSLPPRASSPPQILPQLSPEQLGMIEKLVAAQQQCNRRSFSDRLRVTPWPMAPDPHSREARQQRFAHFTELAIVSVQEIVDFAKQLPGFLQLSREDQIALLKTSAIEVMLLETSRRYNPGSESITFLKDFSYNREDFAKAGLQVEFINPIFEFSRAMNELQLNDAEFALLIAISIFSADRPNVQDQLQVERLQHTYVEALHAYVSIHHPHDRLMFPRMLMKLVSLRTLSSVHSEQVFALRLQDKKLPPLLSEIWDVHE
In short: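 Read-out: reporter transcript levels by RT-PCR plus capillary electrophoresis, fluorescence intensity. Transiently transfected HepG2, exogenous NR-GAL4 chimera, GAL4-UAS reporters; 24 h compound exposure. Activity = increase over DMSO negative control.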

[4] = target: Oxysterols receptor LXR-beta (Homo sapiens) (UniProt P55055); test: ATG_LXRb_TRANS: Attagene TRANS-FACTORIAL HepG2 Assay for human Liver X Receptor beta (LXRb) (AID 2282981; active = hit-call score of the fitted dose curve at least 0.9, where 1 is the maximum); settings: HepG2 Attagene TRANS GAL4-LXRb reporter, mRNA
Chain of Oxysterols receptor LXR-beta (Homo sapiens) (P55055 whole entry, looked up, the tested form may be a part): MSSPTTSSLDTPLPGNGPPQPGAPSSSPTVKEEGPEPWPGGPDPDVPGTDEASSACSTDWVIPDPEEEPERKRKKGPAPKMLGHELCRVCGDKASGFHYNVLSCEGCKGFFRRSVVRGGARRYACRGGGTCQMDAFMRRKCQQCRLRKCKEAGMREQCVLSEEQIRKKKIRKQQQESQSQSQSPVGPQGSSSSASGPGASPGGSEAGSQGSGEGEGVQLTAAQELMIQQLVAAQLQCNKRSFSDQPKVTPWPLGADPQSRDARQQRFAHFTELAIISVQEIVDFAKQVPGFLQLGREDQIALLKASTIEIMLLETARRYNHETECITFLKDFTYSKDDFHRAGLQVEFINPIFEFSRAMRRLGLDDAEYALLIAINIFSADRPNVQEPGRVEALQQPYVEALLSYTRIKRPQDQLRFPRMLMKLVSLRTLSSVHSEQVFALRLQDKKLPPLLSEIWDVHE
In short: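 Gain-of-signal mRNA reporter endpoint, DMSO as negative control. Transiently transfected HepG2 cells carrying the NR-Gal4 chimera and GAL4-UAS reporter units were treated 24 h; transcripts quantified by RT-PCR and capillary electrophoresis fluorescence.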

[5] = target: Hepatocyte nuclear factor 4-alpha (Homo sapiens) (UniProt P41235); test: ATG_HNF4a_TRANS: Attagene TRANS-FACTORIAL HepG2 Assay for human Hepatocyte Nuclear Factor 4 alpha (HNF4a) (AID 2282982; active = hit-call score of the fitted dose curve at least 0.9, where 1 is the maximum); settings: HepG2 HNF4a transactivation reporter, mRNA readout
Chain of Hepatocyte nuclear factor 4-alpha (Homo sapiens) (P41235 whole entry, looked up, the tested form may be a part): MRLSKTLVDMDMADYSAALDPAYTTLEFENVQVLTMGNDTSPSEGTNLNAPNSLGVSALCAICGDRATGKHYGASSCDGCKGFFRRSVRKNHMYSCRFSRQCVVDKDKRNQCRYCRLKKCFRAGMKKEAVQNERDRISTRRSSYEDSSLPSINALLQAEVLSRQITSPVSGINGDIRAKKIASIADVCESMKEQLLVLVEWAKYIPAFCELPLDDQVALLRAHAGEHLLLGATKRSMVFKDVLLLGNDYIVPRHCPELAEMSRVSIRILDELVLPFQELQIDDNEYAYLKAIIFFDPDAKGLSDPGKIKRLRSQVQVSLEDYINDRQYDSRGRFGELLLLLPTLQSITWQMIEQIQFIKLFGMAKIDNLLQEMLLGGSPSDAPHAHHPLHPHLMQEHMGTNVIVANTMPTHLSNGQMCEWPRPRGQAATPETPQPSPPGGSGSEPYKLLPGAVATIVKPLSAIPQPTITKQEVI
In short: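 Gain-of-signal mRNA induction, relative to DMSO vehicle, was read after 24 h compound treatment of HepG2 cells bearing transfected GAL4-UAS reporters. Detection used RT-PCR, 6-FAM primer extension and capillary electrophoresis.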

[6] = ATG_M_32_TRANS: Attagene TRANS-FACTORIAL HepG2 Assay for M32 Transcription Factor (Internal Marker) (AID 2282984; active = hit-call score of the fitted dose curve at least 0.9, where 1 is the maximum;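 also: transcript level of a background control reporter unit measured by RT-PCR and capillary electrophoresis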); settings: HepG2 Attagene TRANS M32 internal marker reporter
In short: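 Capillary electrophoresis of 6-FAM-labelled reporter fragments gives the signal; data fitted for gain over DMSO negative control. Source: HepG2 cells bearing transient multiple reporter transcription units, 24 h exposure.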

[7] = target: Nuclear respiratory factor 1 (Homo sapiens) (UniProt Q16656); test: ATG_NRF1_CIS: Attagene CIS-FACTORIAL HepG2 Assay for human Nuclear Respiratory Factor 1 (NRF1) Orphan Gene (AID 2282987); settings: HepG2 NRF1 cis-element reporter, Attagene multiplex; actives raise or lower the signal
Chain of Nuclear respiratory factor 1 (Homo sapiens) (Q16656 whole entry, looked up): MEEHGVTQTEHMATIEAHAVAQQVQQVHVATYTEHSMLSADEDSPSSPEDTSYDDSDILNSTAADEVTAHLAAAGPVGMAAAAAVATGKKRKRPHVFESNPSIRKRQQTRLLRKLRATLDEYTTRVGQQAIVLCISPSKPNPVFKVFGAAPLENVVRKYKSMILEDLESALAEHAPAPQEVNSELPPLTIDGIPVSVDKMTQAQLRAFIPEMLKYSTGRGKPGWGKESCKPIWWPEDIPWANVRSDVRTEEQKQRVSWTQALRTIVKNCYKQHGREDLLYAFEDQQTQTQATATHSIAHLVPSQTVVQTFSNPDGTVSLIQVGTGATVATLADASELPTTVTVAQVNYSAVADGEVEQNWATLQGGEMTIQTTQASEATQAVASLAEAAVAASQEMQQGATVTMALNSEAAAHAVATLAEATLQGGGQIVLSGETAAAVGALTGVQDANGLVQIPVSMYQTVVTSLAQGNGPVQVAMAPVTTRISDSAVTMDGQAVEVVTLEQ
In short: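 Reporter mRNA induction or loss in HepG2 cells after 24 h dosing; cis-regulated reporter constructs report endogenous transcription-factor activity. Quantified by RT-PCR/capillary electrophoresis fluorescence, DMSO-referenced.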

[8] = ATG_NFI_CIS: Attagene CIS-FACTORIAL HepG2 Assay for human Nuclear Factor I (NFI) (AID 2282989); settings: HepG2 cis-regulatory reporter, NFI response element transcription; actives raise or lower the signal
In short: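 Multiplexed cis-reporter system in human HepG2 cells reports native TF activity as reporter mRNA induction 24 h post-dose. Fragments labelled with 6-FAM, HpaI-digested and resolved by capillary electrophoresis; activity fitted both directions versus DMSO.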

[9] = target: Myc proto-oncogene protein (Homo sapiens) (UniProt P01106); test: ATG_Myc_CIS: Attagene CIS-FACTORIAL HepG2 Assay for human Myelocytomatosis (Myc) Proto-Oncogene Transcription Factor (AID 2282990); settings: HepG2, Attagene cis-reporter transcription factor activity; actives raise or lower the signal
Chain of Myc proto-oncogene protein (Homo sapiens) (P01106 whole entry, looked up): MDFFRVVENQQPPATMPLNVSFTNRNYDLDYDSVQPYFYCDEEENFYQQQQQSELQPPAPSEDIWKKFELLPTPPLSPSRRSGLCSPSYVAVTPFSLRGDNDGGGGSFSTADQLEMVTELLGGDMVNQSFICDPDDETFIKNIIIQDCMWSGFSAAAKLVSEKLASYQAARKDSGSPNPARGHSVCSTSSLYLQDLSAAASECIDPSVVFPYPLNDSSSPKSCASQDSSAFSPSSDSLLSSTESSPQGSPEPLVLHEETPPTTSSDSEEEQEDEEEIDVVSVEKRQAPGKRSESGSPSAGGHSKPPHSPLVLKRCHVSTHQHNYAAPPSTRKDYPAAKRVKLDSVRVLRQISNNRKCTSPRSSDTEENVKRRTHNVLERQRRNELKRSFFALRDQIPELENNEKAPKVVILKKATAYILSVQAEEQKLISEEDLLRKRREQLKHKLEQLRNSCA
In short: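 Transiently transfected HepG2 cells bearing cis-promoter reporter units for endogenous transcription factors; 24 h exposure. Reporter mRNA measured by RT-PCR, 6-FAM primer extension, HpaI cut and capillary electrophoresis; bidirectional fit relative to DMSO.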

[10] = ATG_NF_kB_CIS: Attagene CIS-FACTORIAL HepG2 Assay for human Nuclear Factor Kappa B (NF-kB) (AID 2282991); settings: HepG2 Attagene cis-factorial NF-kB reporter mRNA; actives raise or lower the signal
In short: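 DMSO served as negative control and baseline for bidirectional curve fitting. Transiently transfected HepG2 cells were dosed for 24 h, then reporter transcripts were measured by RT-PCR with capillary electrophoresis detection.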

[11] = ATG_NRF2_ARE_CIS: Attagene CIS-FACTORIAL HepG2 Assay for human Nuclear Factor Erythroid 2 Related Factor 2 (NFR2) response to Antioxidant Response Elements (ARE) (AID 2282992); settings: HepG2 Attagene ARE/NRF2 reporter, transcription factor activity; actives raise or lower the signal;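 as to AC50: reporter mRNA level measured by RT-PCR and capillary electrophoresis fluorescence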
In short: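 HepG2 cells transiently transfected with multiplexed cis-regulated reporter transcription units measure endogenous transcription factor activity. Reporter mRNA at 24 h is quantified by RT-PCR, fluorescent labelling and capillary electrophoresis, with bidirectional fitting relative to DMSO.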

[12] = ATG_Oct_MLP_CIS: Attagene CIS-FACTORIAL HepG2 Assay for human Octamer-Binding Transcription Factor (Oct) (AID 2282993); settings: HepG2 Attagene cis-factorial Oct reporter, mRNA; actives raise or lower the signal
In short: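 After 24 h compound exposure, transfected HepG2 cells were lysed for total RNA; reporter-specific cDNA was PCR-amplified, fluorescently labelled and sized by capillary electrophoresis. Bidirectional curve fitting used DMSO as baseline.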

[13] = target: Cellular tumor antigen p53 (Homo sapiens) (UniProt P04637); test: ATG_p53_CIS: Attagene CIS-FACTORIAL HepG2 Assay for human p53 Transcription Factor (AID 2282994); settings: HepG2 p53 cis-element reporter, Attagene mRNA; actives raise or lower the signal
Chain of Cellular tumor antigen p53 (Homo sapiens) (P04637 whole entry, looked up): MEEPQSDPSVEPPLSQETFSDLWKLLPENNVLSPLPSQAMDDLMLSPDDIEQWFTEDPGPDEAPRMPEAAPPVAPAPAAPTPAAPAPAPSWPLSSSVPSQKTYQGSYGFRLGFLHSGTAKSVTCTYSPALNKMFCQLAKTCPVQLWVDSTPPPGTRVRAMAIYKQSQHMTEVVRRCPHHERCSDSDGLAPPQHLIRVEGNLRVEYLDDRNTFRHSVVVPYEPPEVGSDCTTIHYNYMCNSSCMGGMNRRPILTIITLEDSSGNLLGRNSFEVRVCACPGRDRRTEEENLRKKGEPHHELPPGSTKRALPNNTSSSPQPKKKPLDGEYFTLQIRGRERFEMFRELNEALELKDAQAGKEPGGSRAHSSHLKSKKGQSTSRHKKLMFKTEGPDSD
In short: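 HepG2 cells transiently transfected with multiplexed cis-regulated reporter transcription units read endogenous TF activity. After 24 h compound exposure, reporter mRNA was quantified by RT-PCR, fluorescent labelling, HpaI digestion and capillary electrophoresis; bidirectional fits versus DMSO baseline.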

[14] = BSK_3C_TissueFactor: BioMAP Diversity Plus: 3C Assay for Tissue Factor Biomarker Activity (AID 2282997); settings: BioMAP 3C HUVEC, tissue factor biomarker readout; actives raise or lower the signal
In short: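 Human vascular primary cells (umbilical vein endothelium) received test chemical; Tissue Factor was determined by ELISA at 24 h, and both gain and loss of signal versus DMSO were fitted.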

[15] = BSK_3C_uPAR: BioMAP Diversity Plus: 3C Assay for Urokinase-type plasminogen activator receptor (uPAR) Biomarker Activity (AID 2282998); settings: BioMAP 3C HUVEC, uPAR biomarker ELISA; actives raise or lower the signal
In short: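 Values derive from bidirectional curve fitting relative to DMSO, which served as baseline of activity. uPAR was measured by ELISA in human umbilical vein endothelial primary cultures 24 h after compound addition.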

[16] = ATG_GAL4_TRANS: Attagene TRANS-FACTORIAL HepG2 Assay for GAL4 (Internal Marker) (AID 2282976; active = hit-call score of the fitted dose curve at least 0.9, where 1 is the maximum); settings: HepG2 Attagene TRANS GAL4 internal marker reporter
In short: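 RT-PCR/capillary electrophoresis readout of reporter mRNA. HepG2, transient MRTU transfection (GAL4-UAS reporters), 24 h compound exposure. Background-control endpoint, positive direction vs DMSO baseline.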

[17] = ATG_M_06_TRANS: Attagene TRANS-FACTORIAL HepG2 Assay for M06 Transcription Factor (Internal Marker) (AID 2282983; active = hit-call score of the fitted dose curve at least 0.9, where 1 is the maximum); settings: HepG2 Attagene TRANS M06 internal marker reporter
In short: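 After a 24 h chemical treatment of transfected HepG2, RNA underwent DNase I treatment, reverse transcription and reporter-specific PCR; labelled, HpaI-digested products were sized by capillary electrophoresis. Signal increase relative to DMSO defined activity.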

[18] = target: Nuclear receptor subfamily 4 group A member 2 (Homo sapiens) (UniProt P43354); test: ATG_NURR1_TRANS: Attagene TRANS-FACTORIAL HepG2 Assay for human Nuclear Receptor Related Protein 1 (NURR1) (AID 2282985; active = hit-call score of the fitted dose curve at least 0.9, where 1 is the maximum); settings: HepG2 Attagene TRANS reporter, mRNA readout
Chain of Nuclear receptor subfamily 4 group A member 2 (Homo sapiens) (P43354 whole entry, looked up): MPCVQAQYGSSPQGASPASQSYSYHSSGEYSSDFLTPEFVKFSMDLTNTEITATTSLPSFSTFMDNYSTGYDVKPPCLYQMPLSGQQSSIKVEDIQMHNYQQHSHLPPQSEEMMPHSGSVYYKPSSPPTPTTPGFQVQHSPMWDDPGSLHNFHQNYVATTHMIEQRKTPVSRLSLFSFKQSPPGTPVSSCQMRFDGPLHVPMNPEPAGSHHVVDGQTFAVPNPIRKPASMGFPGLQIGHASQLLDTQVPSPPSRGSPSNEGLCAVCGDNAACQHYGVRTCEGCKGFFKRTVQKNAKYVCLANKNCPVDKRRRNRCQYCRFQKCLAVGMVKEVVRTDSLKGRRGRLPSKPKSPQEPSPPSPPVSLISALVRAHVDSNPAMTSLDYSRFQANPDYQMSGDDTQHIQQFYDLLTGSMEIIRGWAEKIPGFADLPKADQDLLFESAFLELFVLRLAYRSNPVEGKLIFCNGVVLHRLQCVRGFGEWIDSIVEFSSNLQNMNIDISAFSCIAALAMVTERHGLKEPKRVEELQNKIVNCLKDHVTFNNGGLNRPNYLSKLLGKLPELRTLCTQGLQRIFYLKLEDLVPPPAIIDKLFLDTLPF
In short: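 HepG2 / transient MRTU transfection / 24 h compound exposure / RT-PCR + CE fluorescence of reporter mRNA / gain-of-signal vs DMSO.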

[19] = target: Transcriptional activator Myb (Homo sapiens) (UniProt P10242); test: ATG_Myb_CIS: Attagene CIS-FACTORIAL HepG2 Assay for human Myeloblastosis (Myb) Proto-Oncogene Transcription Factor (AID 2282986); settings: HepG2 Attagene CIS-FACTORIAL Myb reporter transcription; actives raise or lower the signal
In short: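 Using HepG2 liver cells bearing transiently transfected cis-promoter reporter constructs, the assay measures induction or loss of reporter mRNA after 24 hours of dosing. Detection used fluorescently labeled RT-PCR products separated by capillary electrophoresis.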

[20] = target: Bile acid receptor (Homo sapiens) (UniProt Q96RI1); test: ATG_FXR_TRANS: Attagene TRANS-FACTORIAL HepG2 Assay for Farnesoid X Receptor (FXR) (AID 2282979; active = hit-call score of the fitted dose curve at least 0.9, where 1 is the maximum;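 also: hits raise reporter mRNA above DMSO so AC50 marks FXR activation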); settings: HepG2 Attagene TRANS FXR-GAL4 reporter transcription
Chain of Bile acid receptor (Homo sapiens) (Q96RI1 whole entry, looked up, the tested form may be a part): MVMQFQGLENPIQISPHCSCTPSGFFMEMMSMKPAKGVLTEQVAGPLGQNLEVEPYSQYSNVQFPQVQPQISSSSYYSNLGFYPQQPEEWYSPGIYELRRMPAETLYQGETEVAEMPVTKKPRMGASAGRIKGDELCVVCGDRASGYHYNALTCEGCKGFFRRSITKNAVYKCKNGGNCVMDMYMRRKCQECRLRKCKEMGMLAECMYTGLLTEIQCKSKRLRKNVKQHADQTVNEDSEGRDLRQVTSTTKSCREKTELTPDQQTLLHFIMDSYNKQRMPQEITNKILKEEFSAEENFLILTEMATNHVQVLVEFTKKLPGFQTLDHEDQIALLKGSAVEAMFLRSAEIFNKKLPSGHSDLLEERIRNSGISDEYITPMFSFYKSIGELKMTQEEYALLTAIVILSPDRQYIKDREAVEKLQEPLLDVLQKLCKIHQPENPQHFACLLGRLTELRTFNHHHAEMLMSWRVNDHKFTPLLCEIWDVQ
In short: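 Read-out: fluorescent reporter transcripts quantified by capillary electrophoresis after RT-PCR of total RNA. Source cells were HepG2 transiently carrying chimeric NR-GAL4 plus GAL4-UAS reporter units, dosed 24 h. Activity fitted upward relative to DMSO baseline.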

Compound: CCC(=NOC/C=C/Cl)C1=C(O)CC(C2CCOCC2)CC1=O (configuration not stated)
- outcome [1]: inactive
- outcome [2]: inactive
- outcome [3]: inactive
- outcome [4]: inactive
- outcome [5]: inactive
- outcome [6]: inactive
- outcome [7]: inactive
- outcome [8]: inactive
- outcome [9]: inactive
- outcome [10]: inactive
- outcome [11]: inactive
- outcome [12]: inactive
- outcome [13]: inactive
- outcome [14]: inactive
- outcome [15]: inactive

Compound: CN(C)[C@@H]1C(=O)C(C(N)=O)=C(O)[C@@]2(O)C(=O)C3=C(O)c4c(O)cccc4[C@@](C)(O)[C@H]3[C@H](O)[C@@H]12
- outcome [16]: inactive
- outcome [3]: inactive
- outcome [4]: inactive
- outcome [5]: inactive
- outcome [17]: inactive
- outcome [6]: inactive
- outcome [18]: inactive
- outcome [7]: inactive
- outcome [8]: inactive
- outcome [9]: inactive
- AC50 [11]: 20.8 µM (active)
- outcome [11]: inactive
- AC50 [12]: 13.6 µM (active)
- outcome [12]: inactive
- outcome [14]: inactive
- outcome [15]: inactive

Compound: CCCCOC(=O)[C@@H](C)Oc1ccc(Oc2ccc(C#N)cc2F)cc1
- outcome [1]: inactive
- outcome [2]: inactive
- outcome [3]: inactive
- outcome [4]: inactive
- outcome [6]: inactive
- outcome [7]: inactive
- outcome [8]: inactive
- outcome [9]: inactive
- outcome [10]: inactive
- outcome [11]: inactive
- outcome [12]: inactive
- outcome [13]: inactive
- outcome [14]: inactive
- outcome [15]: inactive

Compound: CCOP(=S)(OCC)SCCSCC
- outcome [4]: inactive
- outcome [5]: inactive
- outcome [17]: inactive
- outcome [19]: inactive
- outcome [7]: inactive
- outcome [8]: inactive
- outcome [9]: inactive
- outcome [10]: inactive
- AC50 [11]: 33.7 µM (active)
- outcome [12]: inactive
- outcome [13]: inactive
- outcome [14]: inactive
- outcome [15]: inactive

Compound: CON=C(C(=O)OC)c1ccccc1CON=C(C)c1cccc(C(F)(F)F)c1
- outcome [3]: inactive
- outcome [4]: inactive
- outcome [5]: inactive
- outcome [6]: inactive
- outcome [7]: inactive
- outcome [8]: inactive
- outcome [9]: inactive
- AC50 [10]: 73.1 µM (active)
- AC50 [11]: 15.7 µM (active)
- AC50 [12]: 13.5 µM (active)
- outcome [13]: inactive
- outcome [14]: inactive
- outcome [15]: inactive

Compound: CNC(=O)Oc1cccc2c1OC(C)(C)O2
- outcome [20]: inactive
- outcome [3]: inactive
- outcome [4]: inactive
- outcome [17]: inactive
- outcome [6]: inactive
- outcome [19]: inactive
- outcome [7]: inactive
- AC50 [8]: 50 µM (active)
- outcome [9]: inactive
- outcome [10]: inactive
- AC50 [11]: 37 µM (active)
- AC50 [12]: 38.5 µM (active)
- AC50 [13]: 6.08 µM (active)
- outcome [14]: inactive
- outcome [15]: inactive

Compound: CCc1cnc(C2=NC(C)(C(C)C)C(=O)N2)c(C(=O)O)c1 (configuration not stated)
- outcome [2]: inactive
- outcome [3]: inactive
- outcome [4]: inactive
- outcome [17]: inactive
- outcome [7]: inactive
- outcome [8]: inactive
- outcome [9]: inactive
- outcome [11]: inactive
- outcome [12]: inactive
- outcome [14]: inactive
- outcome [15]: inactive

Compound: Cc1cc(C2CC2)nc(Nc2ccccc2)n1
- outcome [20]: inactive
- outcome [3]: inactive
- outcome [4]: inactive
- outcome [5]: inactive
- outcome [17]: inactive
- outcome [6]: inactive
- outcome [18]: inactive
- AC50 [7]: 76 µM (active)
- AC50 [8]: 29.3 µM (active)
- outcome [9]: inactive
- AC50 [11]: 13 µM (active)
- AC50 [12]: 15.7 µM (active)
- outcome [13]: inactive
- outcome [14]: inactive
- outcome [15]: inactive
